Consider eleven molecules from PubChem BioAssay (Tox21).

The nature of test [1]: qHTS assay to identify small molecule agonists of the peroxisome proliferator-activated receptor delta (PPARd) signaling pathway - cell viability counter screen (AID 743211; active means well fitted curve in the direction sought with a large enough effect in the repeat runs; an effect the other way counts as inactive or inconclusive; further: nearly all actives have a fitted effect of over 55% in size). A digest of the protocol: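 Following 5 h plating at 37 C and 5% CO2, PPARd UAS-bla HEK293H cells took up test compounds for 17 h. Viability was quantified by luminescence 30 min after CellTiter-Glo addition at room temperature.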

Test [2] concerns the target Peroxisome proliferator-activated receptor delta (Homo sapiens) (UniProt Q03181). Description: qHTS assay to identify small molecule antagonists of the peroxisome proliferator-activated receptor delta (PPARd) signaling pathway (AID 743215; active means well fitted inhibition curve with a large enough effect in the signal ratio in the repeat runs, not every such curve was filed as active; the % refers to the signal ratio;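 further: cells stimulated with agonist L165041 at 300 nM final during compound exposure; series mostly up to about 62 µM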). Put shortly: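 PPARd-bla HEK293H cells (UAS-bla reporter) preincubated 5 h, then given compound plus 300 nM final L165041 agonist for 17 h at 37 C. Beta-lactamase activity read by LiveBLAzer B/G FRET substrate fluorescence after 2 h at room temperature.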

In test [3] the target is Bile acid receptor (Homo sapiens) (UniProt Q96RI1). Kind of test: qHTS assay to identify small molecule antagonists of the farnesoid-X-receptor (FXR) signaling pathway (AID 743217; active means well fitted inhibition curve with a large enough effect in the signal ratio in the repeat runs, not every such curve was filed as active; the % refers to the signal ratio). Put shortly:
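FXR-UAS-bla HEK 293T cells (beta-lactamase reporter) given compound plus chenodeoxycholic acid (50 uM final), 16 h at 37C. LiveBLAzer B/G FRET substrate added for 2 h at room temperature; fluorescence read.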
On the technique in general: Quantitative high-throughput screening tests each substance at several concentrations.

Test [4] shares this target. Description: qHTS assay to identify small molecule agonists of the farnesoid-X-receptor (FXR) signaling pathway (AID 743220; active means well fitted activation curve with a large enough effect in the signal ratio in the repeat runs, not every such curve was filed as active; the % refers to the signal ratio). Put shortly: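 Beta-lactamase reporter under UAS control in GeneBLAzer FXR HEK 293T cells (5000/well) measured with LiveBLAzer FRET substrate after 2 h at room temperature. Compound exposure lasted 16 h at 37C.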
Test [5] can be described thus: qHTS assay to identify small molecule antagonists of the farnesoid-X-receptor (FXR) signaling pathway - cell viability counter screen (AID 743221; active means well fitted cell-killing curve with a large enough effect in the repeat runs, not every such curve was filed as active; further: nearly all actives have a fitted effect of over 50% in size). A digest of the protocol: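 Compound effects on cell number were measured as CellTiter-Glo luminescence in HEK 293T cells expressing FXR-UAS-bla, after 16 h at 37 C with 50 uM CDCA (final).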
Test [6] can be described thus: qHTS assay to identify small molecule antagonists of the vitamin D receptor (VDR) signaling pathway - cell viability counter screen (AID 743225; active means well fitted curve in the direction sought with a large enough effect in the repeat runs; an effect the other way counts as inactive or inconclusive; further: nearly all actives have a fitted effect of over 50% in size). Put shortly: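 In this counter screen, VDR-bla HEK 293T cells receive test compound plus 3 nM final calcitriol for 16 h at 37C. Room-temperature steps of 2 h with the beta-lactamase substrate, then 30 min with CellTiter-Glo, precede the luminescence read.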

Test [7] in a line: qHTS assay to identify small molecule agonists of the NFkB signaling pathway - cell viability counter screen (AID 1159515). Further: series mostly up to about 61 µM; nearly all actives have a fitted effect of over 55% in size. A digest of the protocol: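 NFkB-bla ME-180 cells, 2,000/well, plated overnight at 37 C; compound added for 5 hr at 37 C. Viability read in the same wells as the bla reporter, by CellTiter-Glo luminescence after 30 min at room temperature.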
A short description of test [8]: qHTS assay to identify small molecule agonists of the endoplasmic reticulum stress response signaling pathway (AID 1159516; active means well fitted activation curve with a large enough effect in the signal ratio in the repeat runs, not every such curve was filed as active; the % refers to the signal ratio). Put shortly: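 CellSensor ESRE-bla HeLa cells, 1,500 per well, plated overnight, then exposed to compounds for 5 hr at 37 C. Beta-lactamase reporter read with LiveBLAzer B/G FRET substrate after 2 hr at room temperature, 405 nm excitation, 460 and 530 nm emission.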

The nature of test [9]: qHTS assay to identify small molecule agonists of the endoplasmic reticulum stress response signaling pathway - cell viability counter screen (AID 1159517).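 Further: HeLa cells carrying an ER stress response element beta-lactamase reporter; series mostly up to about 61 µM; nearly all actives have a fitted effect of over 50% in size.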 Put shortly:
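Cells, HeLa ESRE-bla; density, 1,500/well; dosing, 5 hr at 37 C, 5% CO2; readout, CellTiter-Glo luminescence after 30 min RT.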

Test [10] is described as follows: qHTS assay to identify small molecule agonists of the AP-1 signaling pathway - cell viability counter screen (AID 1159525). Further: nearly all actives have a fitted effect of over 55% in size. A digest of the protocol: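 Luminescent ATP readout (Cell Titer Glo, 30 min RT), normalised to DMSO and tetra n-octyl ammonium bromide controls. Cells were ME-180 AP-1-bla in 0.5% dialyzed FBS Opti-MEM, with a 5 h, 37 °C compound exposure.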

Test [11] addresses Peroxisome proliferator-activated receptor delta (Homo sapiens) (UniProt Q03181). Description: qHTS assay to identify small molecule agonists of the peroxisome proliferator-activated receptor delta (PPARd) signaling pathway (AID 743212). A digest of the protocol:
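HEK293H UAS-bla reporter cells, human PPARd system; compounds delivered in DMSO after 5 h plating, then at 37 C. Beta-lactamase FRET read, 2 h RT substrate step.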

The nature of test [12]: qHTS assay to identify small molecule agonists of the vitamin D receptor (VDR) signaling pathway - cell viability counter screen (AID 743224; active means well fitted curve in the direction sought with a large enough effect in the repeat runs; an effect the other way counts as inactive or inconclusive; further: nearly all actives have a fitted effect of over 50% in size; further: potency means the concentration at half of the fitted maximal effect). A digest of the protocol: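 VDR-bla cells, 4 h after plating, exposed to compounds for 16 h at 37C; viability then read in the same wells as CellTiter-Glo luminescence after 30 min at room temperature, following the bla FRET read.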

Test [13] is described as follows: qHTS assay to identify small molecule antagonists of the peroxisome proliferator-activated receptor delta (PPARd) signaling pathway - cell viability counter screen (AID 743213; active means well fitted curve in the direction sought with a large enough effect in the repeat runs; an effect the other way counts as inactive or inconclusive; further: nearly all actives have a fitted effect of over 50% in size). A digest of the protocol: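 In this counter screen, HEK293H cells carrying a UAS-beta-lactamase reporter are co-treated with test compounds and 300 nM L165041 (final) for 17 h at 37 C; cell viability is quantified by CellTiter-Glo luminescence.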

Test [14] is described as follows: qHTS assay to identify small molecule agonists of the farnesoid-X-receptor (FXR) signaling pathway - cell viability counter screen (AID 743218; active means well fitted curve in the direction sought with a large enough effect in the repeat runs; an effect the other way counts as inactive or inconclusive; further: nearly all actives have a fitted effect of over 45% in size; further: potency means the concentration at half of the fitted maximal effect). Put shortly:
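FXR-UAS-bla HEK 293T cells exposed to compounds for 16 h at 37C. Cytotoxicity read in the same wells by CellTiter-Glo luminescence after 30 min at room temperature, following the beta-lactamase FRET read.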

Test [15] is described as follows: qHTS assay to identify small molecule agonists of the AP-1 signaling pathway (AID 1159526).
Test [16] addresses Retinoic acid receptor RXR-alpha (Homo sapiens) (UniProt P19793). Kind of test: qHTS assay to identify small molecule agonists of the RXR signaling pathway (AID 1159527). Further: nearly all actives have a fitted effect of over 35% in size. A digest of the protocol:
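Fluorescence ratio readout (460 vs 530 nm) from GeneBLAzer RXR-alpha HEK 293T cells after 16 hr compound treatment; cells seeded 5 hr beforehand in low-serum, charcoal-stripped medium.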

The target in test [17] is Vitamin D3 receptor (Homo sapiens) (UniProt P11473). Kind of test: qHTS assay to identify small molecule agonists of the vitamin D receptor (VDR) signaling pathway (AID 743222). A digest of the protocol:
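VDR-bla cells plated 4 h at 37 C, then exposed to compounds for 16 h at 37 C. Beta-lactamase reporter activity measured by fluorescence after 2 h room-temperature loading with LiveBLAzer B/G FRET substrate.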

For test [18], the target named is Nuclear receptor ROR-gamma (Homo sapiens) (UniProt P51449). Kind of test: qHTS assay to identify small molecule antagonists of the retinoid-related orphan receptor gamma (ROR-gamma) signaling pathway (AID 1159521; active means well fitted curve in the direction sought with a large enough effect in the repeat runs; an effect the other way counts as inactive or inconclusive; further: nearly all actives have a fitted effect of over 50% in size; further: potency means the concentration at half of the fitted maximal effect). A digest of the protocol: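 Screening format: cell-based luciferase reporter in CHO cells with doxycycline-inducible RORγ. Compound pre-exposure lasts 2 h, doxycycline is 1 uM final, induction runs 16 h at 37 C, and ONE-Glo luminescence is read.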

Test [19] has as its target Vitamin D3 receptor (Homo sapiens) (UniProt P11473). Kind of test: qHTS assay to identify small molecule antagonists of the vitamin D receptor (VDR) signaling pathway (AID 743223; active means well fitted inhibition curve with a large enough effect in the signal ratio in the repeat runs, not every such curve was filed as active; the % refers to the signal ratio). A digest of the protocol: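 Beta-lactamase activity in VDR-bla cells is measured by FRET substrate fluorescence (2 h, room temperature) after cells spend 16 h at 37C with test compound and 3 nM final 1alpha,25-dihydroxyvitamin D3.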

Test [20] in a line: qHTS assay to identify small molecule antagonists of the retinoid-related orphan receptor gamma (ROR-gamma) signaling pathway - cell viability counter screen (AID 1159520; active means well fitted curve in the direction sought with a large enough effect in the repeat runs; an effect the other way counts as inactive or inconclusive; further: nearly all actives have a fitted effect of over 50% in size). Put shortly: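 Cytotoxicity was read from cellular ATP (CellTiter-Glo luminescence) after 16 hr at 37 C with 1 uM doxycycline induction. The inducer was added 2 hr after compound transfer to Tet-on ROR gamma CHO cells.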

Structures are written as SMILES. Inconclusive results are not listed. A number with no mark means an inactive call. Activity calls are given as the source filed them. Unless noted, the call rests on the fitted dose curve.

Sequence of Bile acid receptor (Homo sapiens) (Q96RI1 whole entry, looked up): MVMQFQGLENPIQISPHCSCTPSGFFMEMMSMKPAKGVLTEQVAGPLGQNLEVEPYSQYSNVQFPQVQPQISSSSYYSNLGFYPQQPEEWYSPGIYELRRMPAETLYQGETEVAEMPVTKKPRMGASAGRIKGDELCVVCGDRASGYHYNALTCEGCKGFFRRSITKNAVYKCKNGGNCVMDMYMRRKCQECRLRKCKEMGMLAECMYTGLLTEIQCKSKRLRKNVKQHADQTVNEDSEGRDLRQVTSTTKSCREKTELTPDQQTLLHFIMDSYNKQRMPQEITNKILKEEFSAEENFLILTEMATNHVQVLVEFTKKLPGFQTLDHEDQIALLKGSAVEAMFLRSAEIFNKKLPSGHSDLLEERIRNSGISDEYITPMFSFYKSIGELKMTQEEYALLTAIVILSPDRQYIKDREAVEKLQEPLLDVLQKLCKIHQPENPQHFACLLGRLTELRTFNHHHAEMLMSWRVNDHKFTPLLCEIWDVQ
Sequence of Vitamin D3 receptor (Homo sapiens) (P11473 whole entry, looked up): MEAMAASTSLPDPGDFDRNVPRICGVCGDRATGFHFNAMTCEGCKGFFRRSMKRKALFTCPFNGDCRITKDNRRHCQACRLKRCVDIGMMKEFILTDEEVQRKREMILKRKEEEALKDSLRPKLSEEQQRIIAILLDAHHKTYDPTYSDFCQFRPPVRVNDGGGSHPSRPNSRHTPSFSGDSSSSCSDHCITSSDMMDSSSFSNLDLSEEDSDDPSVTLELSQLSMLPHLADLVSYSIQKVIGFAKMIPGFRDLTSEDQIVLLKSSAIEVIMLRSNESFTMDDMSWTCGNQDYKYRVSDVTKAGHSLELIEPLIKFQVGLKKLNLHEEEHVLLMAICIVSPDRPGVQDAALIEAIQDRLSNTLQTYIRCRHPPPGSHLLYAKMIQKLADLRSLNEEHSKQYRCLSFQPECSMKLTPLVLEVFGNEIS
Sequence of Retinoic acid receptor RXR-alpha (Homo sapiens) (P19793 whole entry, looked up): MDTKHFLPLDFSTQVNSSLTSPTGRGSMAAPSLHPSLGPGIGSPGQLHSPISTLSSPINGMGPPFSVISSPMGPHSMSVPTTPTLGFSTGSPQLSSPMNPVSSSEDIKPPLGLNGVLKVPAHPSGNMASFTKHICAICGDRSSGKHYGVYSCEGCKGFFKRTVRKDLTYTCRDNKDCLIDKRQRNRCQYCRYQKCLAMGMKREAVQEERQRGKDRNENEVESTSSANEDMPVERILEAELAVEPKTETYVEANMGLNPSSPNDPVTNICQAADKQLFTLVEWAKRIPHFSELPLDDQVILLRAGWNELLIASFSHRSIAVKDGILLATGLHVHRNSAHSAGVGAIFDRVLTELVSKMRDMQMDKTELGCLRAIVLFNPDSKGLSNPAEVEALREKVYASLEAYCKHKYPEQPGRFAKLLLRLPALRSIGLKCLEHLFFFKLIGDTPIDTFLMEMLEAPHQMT
Sequence of Peroxisome proliferator-activated receptor delta (Homo sapiens) (Q03181 whole entry, looked up): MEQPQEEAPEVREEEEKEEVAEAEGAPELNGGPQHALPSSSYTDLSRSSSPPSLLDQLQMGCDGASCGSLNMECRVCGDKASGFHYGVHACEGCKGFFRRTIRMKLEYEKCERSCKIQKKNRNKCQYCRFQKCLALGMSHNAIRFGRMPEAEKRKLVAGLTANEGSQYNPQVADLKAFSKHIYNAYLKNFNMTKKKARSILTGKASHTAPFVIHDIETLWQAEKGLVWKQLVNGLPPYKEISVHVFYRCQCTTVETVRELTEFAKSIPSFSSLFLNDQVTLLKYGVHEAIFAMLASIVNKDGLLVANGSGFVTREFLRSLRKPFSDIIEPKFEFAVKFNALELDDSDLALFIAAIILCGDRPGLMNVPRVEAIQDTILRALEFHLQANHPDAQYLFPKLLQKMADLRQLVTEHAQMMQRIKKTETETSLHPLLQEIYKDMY

Turning to `O=C(NC(=O)c1c(F)cccc1F)Nc1ccc(Oc2ccc(C(F)(F)F)cc2Cl)cc1F`, the Potency entry in test [1], in test [2], in [3], in [4], in test [5] and in [6] was “inactive” each time. For the same molecule, the Potency entry in test [7], in [8], in [9] and in test [10] was “inactive” in each case.
`O=S1(=O)OCC2C(CO1)C1(Cl)C(Cl)=C(Cl)C2(Cl)C1(Cl)Cl` (configuration not stated): the Potency result in test [11], in test [7], in [8] and in test [9] was “inactive” each time. Also, the Potency in test [12] was 49 µM (active).
Consider `CC(C)NCC(O)c1ccccc1Cl` (configuration not stated), for which the Potency entry in test [1], in test [11], in test [13], in test [2], in test [14] and in test [5] was “inactive” throughout. The Potency result in [12], in test [6], in test [7], in test [8], in test [9] and in test [10] was “inactive” in each case. Also, the Potency result in [15] and in test [16] was “inactive” in each case.
As to `C[C@H]1[C@H](c2ccc(Cl)cc2)SC(=O)N1C(=O)NC1CCCCC1`, the Potency result in test [1], in test [14], in test [5], in test [17], in [7] and in [8] was “inactive” each time. The Potency result in test [9], in test [10] and in test [15] was “inactive” each time. Further, the Potency in test [18] is 48.6 µM (active).
As to `CN1C2CCC(C)(C)C1CC(OC(=O)C(O)(c1cccs1)c1cccs1)C2` (configuration not stated), the Potency entry in test [1], in test [11], in test [13], in [3], in [14] and in test [17] was “inactive” throughout. For the same molecule, the Potency entry in test [19], in test [12], in test [6], in [7], in test [8] and in test [20] was “inactive” each time. Further, the Potency entry in test [18], in test [10], in test [15] and in test [16] was “inactive” in each case.
With `CCOP(=S)(NC(C)C)Oc1ccccc1C(=O)OC(C)C` (configuration not stated), the Potency entry in test [1], in test [11], in test [13], in test [4], in test [19] and in [12] was “inactive” throughout. For the same molecule, the Potency entry in test [6], in [7], in test [8], in test [9] and in test [15] was “inactive” in each case. The Potency in [14] is 21.9 µM (active); in test [18] it was 21.7 µM (active).
`C[C@@H]1CC2=CC(=O)CC[C@@H]2[C@H]2CC[C@@]3(C)[C@@H](CC[C@]3(C)O)[C@@H]21`: the Potency result in [1], in [13], in [3], in test [14], in test [4] and in test [5] was “inactive” throughout. The Potency result in test [17], in [19], in test [12], in test [6], in test [7] and in test [8] was “inactive” throughout. For the same molecule, the Potency entry in test [9], in test [10] and in [15] was “inactive” in each case.
In the case of `CN`, the Potency result in test [1], in test [13], in [14], in test [5], in test [17] and in test [19] was “inactive” in each case. The Potency entry in test [12], in test [6], in test [7], in test [8], in test [20] and in [18] was “inactive” in each case. In addition, the Potency entry in test [10], in test [15] and in [16] was “inactive” throughout.
On to `CN(C)c1ccc(N)cc1`, for which the Potency entry in test [11], in [14], in test [5], in [17], in test [7] and in test [8] was “inactive” throughout. Moreover, the Potency entry in test [9] and in [10] was “inactive” in each case. Moreover, the Potency in test [12] is 42.6 µM (active).
As for `[Cl-].[Cl-].[Cl-].[Yb+3]`, the Potency entry in test [1], in test [13], in [14], in test [5], in test [12] and in test [7] was “inactive” in each case. Also, the Potency entry in [8], in test [9], in test [10] and in [15] was “inactive” each time.
On to `CSC(=O)c1c(C(F)F)nc(C(F)(F)F)c(C(=O)SC)c1CC(C)C`, for which the Potency result in [11], in test [2], in test [14], in [5], in test [7] and in [8] was “inactive” throughout. Besides, the Potency result in test [9], in [10] and in test [15] was “inactive” each time. In test [18], the Potency was 54.2 µM (active).
